The results in this text go back to PubChem BioAssay.

Calls of active or inactive are those of the source. Unless noted, no rule for the calls is given here.

The subject of experiment [1] is Wnt5a (protein binding on small-molecule microarray). The experiment is described as follows: small molecules binding Wnt5a protein – biophysical, small-molecule microarray, 635/667 nm fluorescence, primary screen (AID 1142).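 Also: fluorescence read at 667 nm with signal to noise per printed feature.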 The settings on record: 635 nm fluorescence, higher = more signal.
The nature of experiment [2]: ATP-based viability of Huh7 replicon cells – cell-based, CellTiter-Glo luminescence, basal, 48 h, cytotoxicity control for HCV replication inhibitor project, primary screen (AID 1143).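 Also: Huh7 hepatoma cells carrying a hepatitis C replication reporter with no stimulus; test concentration not given here.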 The settings on record: higher = more signal, called active from +8 up or from −8 down.
The nature of experiment [3]: Pseudomonas biofilm growth suppression – PAO1 strain, BacTiter-Glo luminescence, LB-PBS, primary screen (AID 1144). The settings on record: P. aeruginosa PAO1 biofilm, 12 h, higher = more signal.
Experiment [4] in a line: basal CRE-LacZ reporter activity in PC12 – cell-based, unstimulated, primary screen (AID 1145). The settings on record: no forskolin, luminescence, 4.5 h, higher = more signal, called active from +8 up or from −8 down.
Experiment [5] in a line: forskolin-driven CRE-LacZ activity in PC12 – cell-based, CRE-LacZ reporter, forskolin-stimulated, primary screen (AID 1146).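 Also: PC12 cells with 6xCRE LacZ reporter stimulated by forskolin 10 µM; beta-galactosidase reporter signal reflecting CREB driven transcription.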 Particulars: luminescence, 4.5 h, higher = more signal, called active from +8 up or from −8 down.
Experiment [6] has as its target Streptavidin (Streptomyces avidinii) (UniProt P22629). Put plainly: compounds binding control protein streptavidin – biophysical, small-molecule microarray, 635/667 nm fluorescence, artefact control for SMM compound annotation, primary screen (AID 1147).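 Also: signal reflects streptavidin binding to arrayed compounds as a control protein.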 Particulars: higher = more signal.
Experiment [7] can be described thus: probe aInhba binding on compound microarray – biochemical, small-molecule microarray, 635/667 nm fluorescence, primary screen (AID 1148).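 Also: score merges 667nm spot fluorescence with signal-to-noise for antibody binding to printed compounds.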 The settings on record: higher = more signal.
In experiment [8] the target is Torsin-1A (Homo sapiens) (UniProt O14656). The experiment is described as follows: TOR1A wild-type binding on microarray – cell lysate, small-molecule microarray, lysate, 635/667 nm, primary screen (AID 1149). Particulars: COS7 hTOR1A-WT lysate, 635 nm fluorescence, higher = more signal.
Sequence of Torsin-1A (Homo sapiens) (O14656 whole entry, looked up): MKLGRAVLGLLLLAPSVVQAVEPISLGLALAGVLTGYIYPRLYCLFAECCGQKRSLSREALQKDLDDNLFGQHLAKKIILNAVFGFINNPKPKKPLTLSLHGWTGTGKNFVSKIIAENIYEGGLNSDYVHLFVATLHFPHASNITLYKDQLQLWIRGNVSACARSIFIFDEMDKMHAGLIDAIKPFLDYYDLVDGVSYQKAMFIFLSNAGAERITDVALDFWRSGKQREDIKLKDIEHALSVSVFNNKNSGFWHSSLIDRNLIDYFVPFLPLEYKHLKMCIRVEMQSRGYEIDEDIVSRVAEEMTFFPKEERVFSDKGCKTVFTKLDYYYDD
For experiment [9] the target is unchanged. Put plainly: torsin A mutant lysate binding on microarrays – cell lysate, small-molecule microarray, COS7 lysate, 635/667 nm fluorescence, primary screen (AID 1150).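 Also: score pools 667 nm emission and signal to noise measuring lysate protein binding.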 The settings on record: COS7 hTOR1A mutant lysate, 635 nm fluorescence, higher = more signal.
In experiment [10] the test system is Sonic hedgehog protein (Shh). The experiment is described as follows: Sonic hedgehog microarray binding compounds – biochemical, small-molecule microarray, 635/667 nm fluorescence, primary screen (AID 1151).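 Also: Shh protein binding to compounds spotted on small-molecule microarray slides; score combines spot fluorescence intensity with signal-to-noise across triplicate slides.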 The settings on record: 635 nm fluorescence, higher = more signal.
Experiment [11] in a line: optical density shifts of acrAB sulA E. coli – strain DRC41, OD650, 48 h, E. coli filamentation inducer project, primary screen (AID 1152).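 Also: E. coli MC1000 strain DRC41 lacking acrAB efflux pump and sulA.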 The settings on record: higher = more signal, called active from +8 up or from −8 down.
Experiment [12] is described as follows: probe aLefty1 binding on compound microarray – biochemical, small-molecule microarray, 635/667 nm fluorescence, primary screen (AID 1153).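 Also: score merges spot fluorescence with signal-to-noise ratio from the scanned slide images.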 Particulars: higher = more signal.
Experiment [13] can be described thus: plasmodial surface anion channel blockers, osmotic lysis – cell-based, P. falciparum Indochina, OD700, 1 h, primary screen (AID 1154). The settings on record: P. falciparum Indochina infected RBC osmotic lysis, higher = more signal, called active from +8 up or from −8 down.
Experiment [14] can be described thus: plasmodial surface anion channel blockers, osmotic lysis – cell-based, P. falciparum Indochina, OD700, 2 h, primary screen (AID 1155).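 Also: lysis reports solute entry through the parasite surface anion channel PSAC.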 The settings on record: P. falciparum Indochina infected erythrocytes, higher = more signal, called active from +8 up or from −8 down.
Experiment [15] can be described thus: changes in parasitized red cell lysis, either direction – P. falciparum Indochina, OD700, 3 h, PSAC antagonist project, primary screen (AID 1156). The settings on record: P. falciparum-infected erythrocytes, osmotic lysis, higher = more signal, called active from +8 up or from −8 down.
Experiment [16] can be described thus: plasmodial surface anion channel blockers, osmotic lysis – cell-based, P. falciparum Indochina, OD700, 18 h, primary screen (AID 1157). The settings on record: P. falciparum Indochina infected erythrocytes, osmotic lysis OD700, 18 h; higher = more signal, called active from +8 up or from −8 down.
Experiment [17] is described as follows: S6 kinase pathway phospho-S6 level changes – cell-based, A549, cytoblot, luminescence, serum-stimulated, primary screen (AID 1158).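 Also: serum-stimulated A549 lung adenocarcinoma cells; signal is phosphorylated S6 detected by cytoblot immunostaining with HRP secondary.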 The settings on record: 5 h, higher = more signal.
In experiment [18] the target is NADPH oxidase 2 (Homo sapiens) (UniProt P04839). The experiment is described as follows: compounds shifting NOX2 Amplex Red fluorescence – cell-based, HEK293-NOX2, PMA-stimulated, NOX inhibitor project, primary screen (AID 1159). Also: test concentration not given here. The settings on record: 45 min, higher = more signal, called active from +8 up or from −8 down.
Sequence of NADPH oxidase 2 (Homo sapiens) (P04839 whole entry, looked up): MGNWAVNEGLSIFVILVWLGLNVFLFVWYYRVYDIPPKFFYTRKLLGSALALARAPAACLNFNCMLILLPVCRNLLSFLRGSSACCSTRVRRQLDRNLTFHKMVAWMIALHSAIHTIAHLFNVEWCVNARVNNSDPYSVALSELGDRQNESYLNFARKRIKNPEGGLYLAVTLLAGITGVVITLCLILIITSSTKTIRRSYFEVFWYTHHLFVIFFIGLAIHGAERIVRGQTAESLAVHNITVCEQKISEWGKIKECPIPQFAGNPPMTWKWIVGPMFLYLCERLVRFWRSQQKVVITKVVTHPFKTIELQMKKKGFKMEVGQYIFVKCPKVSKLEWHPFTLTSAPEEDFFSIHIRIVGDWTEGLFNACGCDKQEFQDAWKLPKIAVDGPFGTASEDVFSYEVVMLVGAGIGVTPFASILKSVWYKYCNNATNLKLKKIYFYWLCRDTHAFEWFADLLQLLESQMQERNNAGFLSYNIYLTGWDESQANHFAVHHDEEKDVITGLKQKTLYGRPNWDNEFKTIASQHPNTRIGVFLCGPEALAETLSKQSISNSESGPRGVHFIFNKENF
Experiment [19] deals with NADPH oxidase 4 (Homo sapiens) (UniProt Q9NPH5). Put plainly: compounds shifting NOX4 Amplex Red fluorescence – cell-based, HEK293-NOX4, tetracycline-induced, NOX inhibitor project, primary screen (AID 1160). The settings on record: HEK293-NOX4, Amplex Red H2O2 fluorescence, 45 min; higher = more signal, called active from +8 up or from −8 down.
Sequence of NADPH oxidase 4 (Homo sapiens) (Q9NPH5 whole entry, looked up): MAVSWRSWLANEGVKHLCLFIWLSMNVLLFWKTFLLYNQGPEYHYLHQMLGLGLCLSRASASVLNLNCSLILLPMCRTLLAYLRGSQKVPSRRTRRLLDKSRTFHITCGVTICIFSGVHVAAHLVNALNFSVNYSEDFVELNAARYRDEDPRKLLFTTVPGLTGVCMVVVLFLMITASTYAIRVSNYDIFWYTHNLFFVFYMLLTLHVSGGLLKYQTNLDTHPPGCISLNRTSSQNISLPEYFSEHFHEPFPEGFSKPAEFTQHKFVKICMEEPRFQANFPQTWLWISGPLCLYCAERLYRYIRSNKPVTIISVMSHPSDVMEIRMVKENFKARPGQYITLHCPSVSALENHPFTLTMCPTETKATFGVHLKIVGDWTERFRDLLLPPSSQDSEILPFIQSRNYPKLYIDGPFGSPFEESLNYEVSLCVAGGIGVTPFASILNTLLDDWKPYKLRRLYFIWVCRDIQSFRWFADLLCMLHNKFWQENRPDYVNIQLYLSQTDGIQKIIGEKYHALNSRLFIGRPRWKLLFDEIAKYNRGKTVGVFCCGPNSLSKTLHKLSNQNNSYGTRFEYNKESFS
In experiment [20] the target is NADPH oxidase 5 (Homo sapiens) (UniProt Q96PH1). The experiment is described as follows: compounds shifting NOX5 Amplex Red fluorescence – cell-based, HEK293-NOX5, NOX inhibitor project, primary screen (AID 1161). The settings on record: HEK293-NOX5, ionomycin, 45 min, higher = more signal.
Sequence of NADPH oxidase 5 (Homo sapiens) (Q96PH1 whole entry, looked up): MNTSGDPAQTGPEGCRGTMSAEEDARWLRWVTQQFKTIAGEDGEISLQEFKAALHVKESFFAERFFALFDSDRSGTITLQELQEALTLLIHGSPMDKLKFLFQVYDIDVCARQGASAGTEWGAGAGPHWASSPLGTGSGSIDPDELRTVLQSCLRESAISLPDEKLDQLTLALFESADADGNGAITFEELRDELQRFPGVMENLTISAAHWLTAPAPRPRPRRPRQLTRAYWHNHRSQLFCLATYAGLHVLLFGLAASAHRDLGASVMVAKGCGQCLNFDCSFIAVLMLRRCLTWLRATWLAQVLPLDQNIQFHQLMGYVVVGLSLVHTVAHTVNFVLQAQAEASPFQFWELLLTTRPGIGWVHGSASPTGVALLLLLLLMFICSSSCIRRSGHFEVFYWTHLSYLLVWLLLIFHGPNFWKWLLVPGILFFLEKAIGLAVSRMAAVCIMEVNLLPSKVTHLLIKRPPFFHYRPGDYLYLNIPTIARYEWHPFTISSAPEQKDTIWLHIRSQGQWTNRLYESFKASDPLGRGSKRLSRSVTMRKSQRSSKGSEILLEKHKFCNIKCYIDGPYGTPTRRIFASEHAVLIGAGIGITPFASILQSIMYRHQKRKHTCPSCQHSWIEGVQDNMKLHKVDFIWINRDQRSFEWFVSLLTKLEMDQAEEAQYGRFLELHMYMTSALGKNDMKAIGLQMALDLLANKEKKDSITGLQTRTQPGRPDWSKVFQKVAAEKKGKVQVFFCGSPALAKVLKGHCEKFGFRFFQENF

Sequence of Streptavidin (Streptomyces avidinii) (P22629 whole entry, looked up): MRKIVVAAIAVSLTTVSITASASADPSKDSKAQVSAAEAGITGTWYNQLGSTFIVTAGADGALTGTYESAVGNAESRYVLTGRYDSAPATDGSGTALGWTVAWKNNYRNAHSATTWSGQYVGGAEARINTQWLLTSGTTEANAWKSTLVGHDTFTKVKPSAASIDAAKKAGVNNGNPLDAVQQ

`CCC[C@@H]1[C@@H](Sc2ccccc2)[C@@H](C(=O)O)[C@H](c2ccc(C)cc2)N1S(=O)(=O)c1ccc(C)cc1`: the composite z-score came to 0.664 in [1]; 1.67 in [6]; 0.0921 in [7]; 0.26 in experiment [8]; 0.165 in experiment [9]; 0.641 in experiment [10]. In addition, the composite z-score in experiment [12] came to 0.0531. The z-score in experiment [2] was -1.72 (inactive); in experiment [3], -1.96 (inactive); in experiment [4], -0.471 (inactive); in experiment [5], -0.722 (inactive); in experiment [11] it was 0.086 (inactive); in [13], 1.44 (inactive). The z-score is 0.495 (inactive) in experiment [14]; -0.892 (inactive) in experiment [15]; 1 (inactive) in experiment [16]; -0.0334 in [17]; 1.82 (inactive) in experiment [18]; 0.872 (inactive) in experiment [19]. Also, in experiment [20], the z-score came to 1.27.

For `COCCOC(=O)N1C(=O)[C@@]2(c3cc(C#Cc4ccc(OC)cc4)ccc31)[C@H](c1ccc(OCCO)cc1)N1[C@H](c3ccccc3)[C@H](c3ccccc3)OC(=O)[C@H]1[C@@H]2C(=O)N1CCCCCCC1`, the composite z-score in experiment [1] was 0.713; in experiment [6] it was 2.42; in [7] it was 1.65; in experiment [8], 0.666; in experiment [9] it was 1.71; in experiment [10], 2.02. The same compound had a composite z-score in [12] of 2.74. Also, the z-score in [2] is -3.28 (inactive); in experiment [3], -1.44 (inactive); in experiment [4] it was 0.891 (inactive); in experiment [5], -0.498 (inactive); in experiment [11] it was 0.543 (inactive); in experiment [13], 2 (inactive). In addition, the z-score was 0.481 (inactive) in [14]; 0.306 (inactive) in [15]; 0.0489 (inactive) in experiment [16]; 1.59 in experiment [17]; 0.928 (inactive) in experiment [18]; 0.274 (inactive) in [19]. For the same compound, the z-score in experiment [20] turned out to be 1.19.

Consider `Cc1ccc(F)cc1S(=O)(=O)N[C@@H]1CCN(Cc2ccc3[nH]ccc3c2)C1`, for which the composite z-score in experiment [1] was -0.159; in experiment [6], 0.874; in experiment [7] it was -0.0403; in [8], 0.247; in [9], 0.608; in [10], 0.711. The composite z-score in [12] is -0.238. Besides, the z-score in experiment [2] is -2.99 (inactive); in [3] it was 1.17 (inactive); in experiment [4] it was -0.147 (inactive); in experiment [5], 0.49 (inactive); in [11] it was -5.9 (inactive); in experiment [13] it was 3.05 (inactive). In addition, the z-score was 0.843 (inactive) in [14]; 0.255 (inactive) in [15]; 0.673 (inactive) in experiment [16]; -0.0977 in [17]; -0.163 (inactive) in experiment [18]; -1.11 (inactive) in experiment [19]. For the same compound, the z-score in experiment [20] was -1.96.

Regarding `O=C1O[C@@H](c2ccccc2)[C@@H](c2ccccc2)N2[C@@H](c3ccc(O)cc3)[C@]3(C(=O)Nc4ccc(C#CC5=CCCCC5)cc43)[C@@H](C(=O)N3CCCCCCC3)[C@H]12`, the composite z-score in [1] amounted to 0.0888; in experiment [6], 1.1; in experiment [7], 1.04; in [8] it was 1.12; in experiment [9] it was 0.772; in experiment [10], 1.95. In addition, the composite z-score in [12] was found to be 2.57. For the same compound, the z-score in [2] was -4.91 (inactive); in [3], -0.815 (inactive); in experiment [4], 0.155 (inactive); in [5] it was -0.782 (inactive); in experiment [11], 1.3 (inactive); in experiment [13] it was -0.781 (inactive). The z-score is -1.2 (inactive) in experiment [14]; -0.993 (inactive) in [15]; -2.4 (inactive) in experiment [16]; 2.98 in experiment [17]; 0.682 (inactive) in [18]; 0.597 (inactive) in experiment [19]. The z-score in [20] was found to be 1.56.

Regarding `C=CCC(OC(C)=O)[C@@H]1[C@@H](N(Cc2ccc(-c3ccccc3)cc2)C(=O)c2cccc3ccccc23)c2cc(OCCCO)ccc2N1C(=O)c1ccc2ccccc2c1` (stereo not given in full), the composite z-score in experiment [1] is 0.0959; in experiment [6], 0.144; in experiment [7] it was 0.0219; in experiment [8], -0.0928; in [9], 0.0249; in experiment [10], 0.156. Moreover, the composite z-score in experiment [12] is -0.0447. Besides, the z-score is -1.61 (inactive) in experiment [2]; 0.41 (inactive) in experiment [3]; -0.155 (inactive) in experiment [4]; 0.108 (inactive) in [5]; -0.887 (inactive) in [11]; 0.441 (inactive) in experiment [13]. Besides, the z-score in experiment [14] is -0.35 (inactive); in experiment [15], -0.0836 (inactive); in [16], -0.0577 (inactive); in [17] it was -0.146; in experiment [18], -0.634 (inactive); in experiment [19], -0.572 (inactive). Further, the z-score in [20] was -4.29.
